High-throughput results from PubChem BioAssay.
HT1080NT lethal: kills 2HG-producing HT-1080-NT fibrosarcoma cells; 360,000 tested, 1.6% active; Potency, µM (doses to about 46.1 µM), inactives show at the highest dose activity, negative = less viability, usual class: cytotoxic; HT-1080-NT fibrosarcoma viability, CellTiter-Glo ATP luminescence, 48 h;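 note: NT is the 2HG producing partner of a matched IDH1 knockdown line; potency is the fitted concentration of half-maximal effect; 0% = DMSO-treated cells and -100% = media-only wells without cells; nearly all actives have a fitted effect of over 55% in size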
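Fibrosarcoma NT cells, 750 per well in 5% FBS RPMI, were exposed to compound for 48 hours. Viability: CellTiter-Glo luminescence.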
IL1B secr inh: inhibitors of inflammasome signaling (IL-1 beta secretion) | AID 743279 | 360,000 tested, 4.7% active | THP-1 LPS/ATP IL-1B secretion, AlphaLISA, 16 h; active compounds read low | activity change, % at 57.5 µM; in the data active = activity change below about -50%; inconclusive = mostly about -30% to -49%
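Secreted IL-1B measured by AlphaLISA bead assay after 16 h compound exposure of THP-1 cells; compounds (final up to 57.5 uM) added 1 h before LPS (250 ng/mL) and ATP (1.25 mM) stimulation; lower signal means less secretion.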
TDP1 cell noCPT: qHTS for Inhibitors of human tyrosyl-DNA phosphodiesterase 1 (TDP1): qHTS in cells in absence of CPT. DT40 Tdp1-/- hTDP1 cells, no CPT, ATP luminescence, 48 h. Potency, µM (highest dose often 46.2 µM), inactives show top-dose activity change, negative = growth inhibition, most hits filed as inhibitors. 420,000 tested, 15% active; note: potency is the fitted concentration of half-maximal effect; nearly all actives have a fitted effect of over 55% in size
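DT40 Tdp1-/-;hTDP1 cells, no CPT (DMSO vehicle only), 400 cells/well; compounds pin-transferred; ≥48 hr, 37 °C; CellTiter-Glo 30 min RT dark, luminescence read.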
TDP1 cell CPT: DT40-hTDP1 cell growth loss with CPT. chicken DT40 Tdp1-/-;hTDP1 cells + 20 nM CPT, ATP luminescence, 48 h. Potency, µM (series often up to 46.2 µM), for the others: top-dose activity change, negative = growth inhibition, actives largely listed as inhibitors. 420,000 tested, 12% active. AID 686979; note: potency is the fitted concentration of half-maximal effect; nearly all actives have a fitted effect of over 55% in size
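Cell growth measured by CellTiter-Glo luminescence after a minimum 48 h, 37 C compound exposure with 20 nM CPT in Tdp1-knockout DT40 cells stably expressing hTDP1, seeded 400/well; qHTS titration format.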
HT1080 IDH1KD tx: toxicity to HT-1080 IDH1 knockdown cells (counter line); HT-1080 IDH1 knockdown viability, ATP luminescence, 48 h; 360,000 tested, 2% active; Potency, µM (highest dose often 46.1 µM), without a hit: top-dose activity, negative = toxicity, actives largely listed as cytotoxic;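 note: potency is the fitted concentration of half-maximal effect; 0% = DMSO wells and -100% = cell-free medium wells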
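Viability of IDH1-knockdown HT-1080 fibrosarcoma cells was assessed by CellTiter-Glo after 48 h at 37 °C with titrated compound; concentration-effect curves were classified by fit quality and response size.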
The depositor's hits bear a star; ? = inconclusive; . = no result given; [ ] = dose if it differs, or a comment. This is a sample that favours compounds with a hit; in the whole collection about 19% have one here. Unless noted, calls come from the whole dose curve; as a rule, active = well fitted curve in the direction sought with a large enough effect; inconclusive = small, poorly fitted or top-dose-only effect, or another doubt; inactive = no such curve, though single readings can be large; an effect the other way counts as inactive or inconclusive. Unless noted, % is set by controls: 0 for no effect and ±100 for the full control effect.

SMILES	HT1080NT lethal	IL1B secr inh	TDP1 cell noCPT	TDP1 cell CPT	HT1080 IDH1KD tx
COc1ccc(OC)c(/C=C/c2cc3ccccc3cn2)c1	.	.	5.01µM*	5.01µM*	.
O=C1NC[C@H](CCCCN2C[C@H](Cc3ccccc3)N(CCC3CCCCC3)C(=O)C2=O)N(CCc2ccccc2)C1=O	18.4%	-71.7*	?	?	7.0%
COc1cc2nc(SCc3cccc(Cl)c3)n3nc(CCn4nc(C)cc4C)nc3c2cc1OC	.	.	-10.9%	-3.7%	.
S=C1Nc2ccccc2Sc2ccc(Cl)cc21	1.0%	9.9	?	?	-25.5%
O=C1C(=C(O)c2ccccc2)C(=O)c2ccccc21	-28.6%	4.6	-13.8%	?	-0.4%[9.24 µM]
COc1cccc(Cn2c(NCc3cccnc3)nc3c2c(=O)n(C)c(=O)n3C)c1	4.61µM*	23.9	1.03µM*	1.03µM*	5.17µM*
C=CCOc1c(Cl)cc(CNc2nccs2)cc1OC	15.6%	2.7	3.0%	8.8%	13.2%
O=C1CSC2(C(=O)N(Cc3cccc(C(F)(F)F)c3)c3ccccc32)N1c1ccc(F)c(F)c1 (configuration not stated)	.	.	16.4µM*	20.6µM*	.
COc1cccc(C(=O)NN=C2CCCC2)c1	-3.7%	5.4	16.4%	-3.3%	-11.5%
COc1cccc(/C=N/Nc2nn3cnnc3c3ccccc23)c1O	-11.4%	54.2	1.16µM*	2.59µM*	?
COc1nc(NCCN2CCOCC2)nc(Nc2ccccc2)n1	8.6%	7.6	7.9%	26.7%	4.7%
Cn1c(-c2ccc3c(c2)OCO3)cnc1NCc1cccc(O)c1	-28.7%	-19.8	?	-19.2%	?
Oc1ccc(-c2[nH]ncc2-c2ccc(Cl)cc2)c(O)c1	-12.8%	-7.5	?	-15.3%	-20.5%
CCOc1ccc(-n2c(=O)c3c4c(sc3n(CC(=O)Nc3cccc(C(F)(F)F)c3)c2=O)CCCCC4)cc1	.	.	-0.4%	5.1%	.
Cc1ccsc1CCN1C(=O)N(c2ccccc2)C(=O)C1CC(=O)Nc1ccc(Cl)cc1 (configuration not stated)	.	.	?	25.9µM*	.
CNS(=O)(=O)c1cc(Br)ccc1S(=O)c1ccccc1C(=O)O (configuration not stated)	21.6%	31.4	-9.1%	-16.2%	?
COc1cc(Br)c(C(C)NC(=O)c2cccc(Br)c2)cc1OC (configuration not stated)	-24.6%	-2.4	23.1µM*	25.9µM*	?
COc1ccc(CN(C)C(=O)COc2cccc(-n3cnnn3)c2)cc1OC	-15.5%	-16.0	14.1%	-0.7%	-3.9%
O=C(NCCc1ccccn1)C1CC12CCN(C(=O)c1ccc(F)cc1Cl)CC2 (configuration not stated)	.	.	-10.3%	23.1%[9.04 µM]	.
O=C(Nc1ccc2c(c1)OCCO2)c1ccccc1F	-0.4%	-8.9	14.6µM*	7.31µM*	-1.1%
COC(=O)c1ccccc1NC(=S)NC(NC(=O)c1ccccc1[N+](=O)[O-])C(Cl)(Cl)Cl (configuration not stated)	-9.3%	39.9	-15.5%	-0.3%	0.8%
COc1ccc(CCNc2ncnc3c2c(-c2ccccc2)cn3-c2ccc(F)cc2)cc1OC	.	.	14.6µM*	14.6µM*	.
O=C(N/N=C/c1ccccc1OCc1ccccc1Cl)c1cccnc1	?	48.6	23.1µM*	?	-2.1%
CCc1cccc(CC)c1NC(=S)NCC(c1cccnc1)N1CCOCC1 (configuration not stated)	12.0%	1.5	-11.1%	-0.4%	20.0%
Cc1c(C(=O)NCCCc2ccncc2)cnn1-c1nccc(-c2ccccc2F)n1	.	.	18.4µM*	-6.6%[9.04 µM]	.
SMILES	HT1080NT lethal	IL1B secr inh	TDP1 cell noCPT	TDP1 cell CPT	HT1080 IDH1KD tx
CCOC(=O)C1=C(CC)Nc2ccccc2N/C1=N\S(=O)(=O)c1ccc2ccccc2c1	18.4µM*	36.7	-14.7%	-19.3%	14.6µM*
CN(C)c1ccc(-c2ccc3ncnc(NC4CC4)c3c2)cc1	.	.	13µM*	8.2µM*	.
COc1ccc(N2CCN(c3nc(Cl)nc(Nc4ccc(F)cc4)n3)CC2)cc1	-15.5%	-78.9*	18.4µM*	18.4µM*	-21.1%
CNC(=O)COC(=O)c1cc(-c2ccco2)nc2ccccc12	-0.4%	17.1	?	14.6µM*	-6.5%
Cc1ccc(C)c(S(=O)(=O)Nc2ccc(C(=O)N3CCOCC3)cc2)c1	-1.8%	?	?	?	-2.6%
CC1CCN(C(=O)CSc2c3c(nc4ccc(Cl)cc24)CCCC3)CC1	.	.	16.4µM*	20.6µM*	.
Cc1cc(C(F)(F)F)nc(CCNC(=O)C2CCC(=O)N(Cc3cccc(F)c3)C2)n1 (configuration not stated)	11.4%	6.2	-1.7%	2.6%	5.2%
C=CC[C@@H](CC(=O)N[C@@H](CO)Cc1ccccc1)C(=O)N[C@@H](COC(=O)[C@@H](CC=C)Cc1ccc(F)cc1)Cc1ccccc1	-8.6%	-2.1	?	-19.2%	0.7%
C=CC[C@@H](CC(=O)N(CCO)Cc1ccccc1)C(=O)N[C@@H](COC(=O)[C@@H](CC=C)Cc1ccc(F)cc1)Cc1ccccc1	?	-68.2*	20.6µM*	20.6µM*	?
CC(=O)c1cccc(NC(=O)c2ccc3c(c2)OCO3)c1	3.2%	-8.0	?	?	0.0%
CC(C)(C)C1CCC(CN2C(Nc3ccccc3)=NC[C@@H]2Cc2ccccc2)CC1 (some centres not stated)	-17.0%	?	13µM*	23.1µM*	-25.0%
Cc1ccc(-c2nnc(Nc3cccc(C(F)(F)F)c3)c3ccccc23)cc1S(=O)(=O)N1CCOCC1	.	.	8.2µM*	9.2µM*	.
Cc1oc(-c2ccoc2)nc1CN(CC1CCC(=O)N1)C(C)C (configuration not stated)	0.2%	1.8	-5.1%	9.1%	-17.8%
CCN(CC)C(=O)c1cccc(-c2csc(C(C)(NC(C)=O)c3ccc(OC)cc3)n2)c1 (configuration not stated)	4.2%	-14.9	13µM*	?	0.2%
Oc1ccc(C[C@H]2CNC(=S)N2CC2CCCN2C[C@H](Cc2ccccc2)N2C[C@H](Cc3ccc(O)cc3)N(CC3CCCCCC3)C2=S)cc1 (some centres not stated)	-22.7%	?	?	?	?
COc1ccc2occ(C(=O)c3ccccc3)c2c1	-1.2%	-8.7	-12.4%	-11.7%	0.0%
COc1ccc2cc(CNCCOCCOCCNCc3ccc4cc(OC)ccc4c3)ccc2c1	?	-98.6*	2.59µM*	2.59µM*	16.4µM*
CC(C)NC(=O)Nc1ccc2c(c1)C(=O)N([C@H](C)CO)C[C@H](C)[C@@H](CN(C)Cc1ccc3c(c1)OCO3)OCCCC[C@@H](C)O2	-1.1%	-7.4	-25.2%	-4.3%	-0.7%
CCCCn1c(=NC(=O)c2ccc3c(c2)OCO3)c(C#N)cc2c(=O)n3cccc(C)c3nc21	3.5%	0.0	9.2µM*	7.31µM*	3.7%[9.24 µM]
CC1(C(=O)Nc2ccc(Cl)cc2)Cc2c(-c3cccc(C(N)=O)c3)ccnc2O1 (configuration not stated)	?	0.0	5.8µM*	3.66µM*	4.61µM*
